According to PubChem BioAssay AID1159577 (Broad Institute, 2015):
About 240 (18%) of roughly 1,300 compounds were called active. Another 8% or so got no clear call; they are omitted. The rule behind the calls is not given here. The list is a sample of the results. Entries with a potency or affinity are not part of this list.

assay: toxicity to human hepatoma HepG2 cells – cell-based, cherry-picked samples, cytotoxicity control, dose response (AID 1159577); conditions: HepG2 cytotoxicity counterscreen, plate reader; series mostly up to 19.5 µM

Row | SMILES | outcome
1 | COc1ccc(-c2ccc3c(c2)[C@@H]2[C@@H](CCN2Cc2ccncc2)[C@@H](CO)N3)cc1 | inactive
2 | CO[C@@H]1CN(C)C(=O)c2ccc(NC(=O)Nc3ccc(F)cc3)cc2OC[C@@H](C)N(C(=O)c2ccc(F)cc2)C[C@H]1C | inactive
3 | CC(C)CC#Cc1ccc([C@H]2[C@@H](CO)N3C(=O)CN(C(=O)Cc4ccccc4)C[C@H]23)cc1 | inactive
4 | C[C@H](CO)N1C[C@H](C)[C@@H](CN(C)C(=O)Nc2ccc(-c3ccccc3)cc2)OCc2ccccc2-c2c(n(C)c3ccccc23)C1=O | inactive
5 | COc1ccc2c3c([nH]c2c1)[C@H](CO)N(Cc1ccccc1Cl)CC31CCN(C(C)=O)CC1 | inactive
6 | C[C@@H]1CN([C@H](C)CO)C(=O)c2cc(C#Cc3ccccc3F)cnc2O[C@H]1CN(C)C(=O)c1ccc2c(c1)OCO2 | inactive
7 | COc1ccc(-c2ccccc2[C@H]2[C@@H](C#N)N(C(=O)C3CCCC3)[C@H]2CO)cc1 | inactive
8 | CN1c2ccc(C3=CCCCC3)cc2[C@H]2[C@H](CCN2C(=O)C2CC2)[C@@H]1CO | inactive
9 | COC(=O)c1ccc(CN2CC(=O)N3[C@H](CO)[C@@H](c4ccc(-c5ccccc5F)cc4)[C@H]3C2)cc1 | inactive
10 | CC(C)NC(=O)N1CCCCN2[C@H](CO)[C@@H](c3ccc(C#C[C@H](C)O)cc3)[C@@H]2C1 | inactive
11 | CCC(=O)N1CCC2(CC1)CN(C(=O)Nc1ccc(F)cc1)[C@@H](CO)c1c2c2ccc(OC)cc2n1C | inactive
12 | C[C@H]1CN([C@@H](C)CO)C(=O)c2cc(NC(=O)Cc3cn(C)c4ccccc34)ccc2O[C@H]1CN(C)S(=O)(=O)c1cccs1 | inactive
13 | C[C@@H]1CN([C@H](C)CO)S(=O)(=O)c2ccc(-c3ccncc3)cc2O[C@@H]1CN(C)Cc1ccc(Oc2ccccc2)cc1 | inactive
14 | C[C@@H]1CN([C@H](C)CO)C(=O)c2cccc(NC(=O)Nc3cccc4ccccc34)c2O[C@@H]1CN(C)C(=O)Nc1ccc(F)cc1 | inactive
15 | C/C=C/c1ccc2c(c1)[C@H]1[C@H](CCN1C(=O)c1cccc(F)c1)[C@H](CO)N2 | inactive
16 | O=C(O)C[C@@H]1C[C@@H]2c3cc(NS(=O)(=O)c4ccccc4)ccc3O[C@@H]2[C@H](CO)O1 | inactive
17 | C[C@@H](NC(=O)C[C@H]1C[C@@H]2c3cc(NS(=O)(=O)c4ccc(F)cc4)ccc3O[C@@H]2[C@H](CO)O1)c1ccccc1 | inactive
18 | CCS(=O)(=O)N1CCC2(CC1)CN(Cc1ccc3c(c1)OCO3)[C@@H](CO)c1[nH]c3cc(OC)ccc3c12 | inactive
19 | CCCNC(=O)N1[C@H](C#N)[C@H](c2ccc(C#Cc3cccc(F)c3)cc2)[C@H]1CO | inactive
20 | N#Cc1cccc(-c2ccc3c(c2)[C@H]2[C@H](CCN2Cc2ccncc2)[C@@H](CO)N3)c1 | inactive
21 | O=C(Cc1ccncc1)N1CC[C@@H]2[C@@H](CO)Nc3ccc(-c4cccc(F)c4)cc3[C@@H]21 | inactive
22 | O=C(C1CCCC1)N1CC[C@@H]2[C@H]1c1cc(-c3cccc(F)c3)ccc1N[C@@H]2CO | inactive
23 | N#Cc1cccc(-c2ccc3c(c2)[C@@H]2[C@@H](CCN2Cc2cncnc2)[C@H](CO)N3)c1 | inactive

Row | SMILES | outcome
24 | COc1ccc(S(=O)(=O)N(C)C[C@H]2Oc3c(NC(=O)Nc4ccc5c(c4)OCO5)cccc3C(=O)N([C@@H](C)CO)C[C@H]2C)cc1 | inactive
25 | CCc1nc(N2[C@H](C#N)[C@H](c3ccccc3-c3ccccc3F)[C@H]2CO)sc1C | inactive
26 | COc1ccc(CN2CC3(CN(C(=O)Cc4ccccc4)C3)c3c([nH]c4cc(OC)ccc34)[C@H]2CO)cc1 | inactive
27 | CO[C@H]1CN(C)C(=O)c2ccc(NC(=O)Nc3cc(F)ccc3F)cc2OC[C@@H](C)N(C)C[C@H]1C | inactive
28 | COc1ccc2c3c(n(C)c2c1)[C@H](CO)N(C(=O)CC1CC1)CC31CCN(Cc2nccs2)CC1 | inactive
29 | Cc1ccccc1S(=O)(=O)N1[C@H](C#N)[C@H](c2ccc(C#CC3CCCC3)cc2)[C@@H]1CO | inactive
30 | CN1c2ccc(C#Cc3cccnc3)cc2[C@@H]2[C@@H](CCN2S(=O)(=O)c2ccccc2F)[C@@H]1CO | inactive
31 | Cc1ccc(S(=O)(=O)N(C)C[C@H]2OCc3ccccc3-c3c(n(C)c4ccccc34)C(=O)N([C@@H](C)CO)C[C@@H]2C)cc1 | inactive
32 | O=S(=O)(c1ccc(F)cc1)N1C[C@@H]2N[C@H](C1)C2c1ccc(-c2ccc(F)cc2)cc1 (some centres undefined) | inactive
33 | Cc1ccc(S(=O)(=O)N2C[C@@H]3N[C@H](C2)C3c2ccc(-c3ccncc3)cc2)cc1 (some centres undefined) | inactive
34 | Cn1cnc(S(=O)(=O)N2C[C@@H]3N[C@H](C2)C3c2ccc(-c3ccccc3F)cc2)c1 (some centres undefined) | inactive
35 | O=S(=O)(c1ccc(-c2ccccc2)cc1)N1C[C@@H]2N[C@H](C1)[C@@H]2c1ccc(-c2cccnc2)cc1 | inactive
36 | Cc1ccc(-c2ccc(C3[C@@H]4CN(S(=O)(=O)c5ccccc5)C[C@H]3N4)cc2)cc1 (some centres undefined) | inactive
37 | N#Cc1ccc(-c2ccc(C3[C@@H]4CN(S(=O)(=O)c5ccc(F)cc5)C[C@H]3N4)cc2)cc1 (some centres undefined) | inactive
38 | COc1cccc(-c2ccc3c(c2)[C@H]2[C@H](CCN2C(=O)C2CCCC2)[C@H](CO)N3)c1 | inactive
39 | COc1ccc2c3c(n(C)c2c1)[C@@H](CO)N(C(=O)c1ccc(F)cc1)CC31CCN(C(=O)Nc2ccc(F)cc2)CC1 | inactive
40 | COc1ccc(NC(=O)N(C)C[C@@H]2Oc3cc(-c4ccc(C)cc4)ccc3S(=O)(=O)N([C@@H](C)CO)C[C@@H]2C)cc1 | inactive
41 | COc1ccc(C#Cc2ccc3c(c2)[C@H]2[C@H](CCN2C(=O)C2CCC2)[C@H](CO)N3)cc1 | inactive
42 | OC[C@@H]1CC[C@@H]2O[C@H](CCc3ccc(C#CCc4ccccc4)cc3)[C@H](n3cc(-c4ccccc4)nn3)C[C@@H]2O1 | inactive
43 | C[C@@H]1CN([C@H](C)CO)C(=O)c2cccc(NC(=O)Nc3cccc4ccccc34)c2O[C@H]1CN(C)C(=O)NC1CCCCC1 | inactive
44 | CCCNC(=O)N1CC(=O)N2[C@@H](CO)[C@@H](c3ccc(C#Cc4cccc(OC)c4)cc3)[C@@H]2C1 | inactive
45 | COc1cccc(S(=O)(=O)N(C)C[C@@H]2Oc3ncc(C#Cc4ccc(OC)c(OC)c4)cc3C(=O)N([C@H](C)CO)C[C@@H]2C)c1 | inactive
46 | COc1ccc(NC(=O)N(C)C[C@H]2OCc3ccccc3-c3c(n(C)c4ccccc34)C(=O)N([C@@H](C)CO)C[C@H]2C)c(OC)c1 | inactive

Row | SMILES | outcome
47 | C[C@@H]1CN([C@@H](C)CO)C(=O)c2cccc(NC(=O)C3CC3)c2O[C@@H]1CN(C)C(=O)Nc1ccc(C(F)(F)F)cc1 | inactive
48 | COc1cccc(NC(=O)N2[C@H](CO)[C@@H](c3ccccc3)[C@H]2CNCC(C)C)c1 | inactive
49 | O=S(=O)(c1ccccc1)N1C[C@@H]2N[C@H](C1)C2c1ccc(-c2ccc(F)cc2)cc1 (some centres undefined) | inactive
50 | CC=Cc1ccc2n(c1=O)C[C@@H]1[C@@H](CO)[C@H](C(=O)N3CCC(Cc4ccccc4)CC3)N(CCC)[C@H]21 (mixture of isomers) | inactive
51 | C[C@H](CO)N1C[C@H](C)[C@@H](CN(C)C(=O)Nc2cccc3ccccc23)Oc2ccc(NC(=O)Nc3cccc4ccccc34)cc2CC1=O | inactive
52 | C[C@H]1CN([C@@H](C)CO)C(=O)c2cc(NC(=O)Nc3cccc4ccccc34)ccc2O[C@@H]1CN(C)Cc1ccc(Oc2ccccc2)cc1 | inactive
53 | C[C@@H]1CN([C@H](C)CO)C(=O)c2cc(NC(=O)Nc3ccc(C(F)(F)F)cc3)ccc2O[C@H]1CN(C)C(=O)Nc1cccc2ccccc12 | inactive
54 | C[C@H](CO)N1C[C@H](C)[C@@H](CN(C)Cc2ccc(Oc3ccccc3)cc2)Oc2ccc(NS(=O)(=O)c3cn(C)cn3)cc2CC1=O | inactive
55 | C[C@H](CO)N1C[C@H](C)[C@H](CN(C)Cc2ccc(Oc3ccccc3)cc2)Oc2ccc(NS(=O)(=O)c3ccc(Cl)cc3)cc2CC1=O | inactive
56 | CO[C@H]1CN(C)C(=O)c2cc(NC(=O)C3CC3)ccc2OC[C@@H](C)N(Cc2cc(F)ccc2F)C[C@H]1C | inactive
57 | O=S(=O)(c1ccccc1)N1CC[C@@H]2[C@H](CO)Nc3ccc(C#CC4CCCCC4)cc3[C@@H]21 | inactive
58 | COc1ccc2c3c(n(C)c2c1)[C@@H](CO)N(C(=O)C1CCC1)CC31CN(C(=O)Nc2cccc(F)c2)C1 | inactive
59 | COc1cccc(-c2ccc3c(c2)[C@H]2[C@H](CCN2C(=O)C2CCCC2)[C@@H](CO)N3)c1 | inactive
60 | COCC#Cc1ccc([C@@H]2[C@H](CO)N3CCCCN(S(=O)(=O)c4ccc(OC)cc4)C[C@@H]23)cc1 | inactive
61 | CCC(=O)N1CC2(C1)CN(Cc1cc(F)ccc1F)[C@@H](CO)c1[nH]c3cc(OC)ccc3c12 | inactive
62 | OC[C@@H]1CC[C@@H]2O[C@H](CCc3ccc(-c4ccc(F)cc4)cc3)[C@H](n3cc(C4CC4)nn3)C[C@@H]2O1 | inactive
63 | CC(C)(C)[S@](=O)N1Cc2cc(C(=O)NCCN3CCCC3)nc(-c3cccc(-c4ccc(C#N)cc4)c3)c2[C@@H]1CCO | inactive
64 | C/C=C/c1ccc([C@H]2[C@@H](CO)N(C(=O)CC)[C@@H]2CNCC2CCCCC2)cc1 | inactive
65 | C/C=C/c1ccc([C@H]2[C@@H](CO)N(CC3CCCCC3)[C@@H]2CNC(C)C)cc1 | inactive
66 | C/C=C/c1ccc([C@H]2[C@@H](CO)N(CC3CCCC3)[C@@H]2CNC(=O)NC(C)C)cc1 | inactive
67 | CCc1csc(N2[C@H](C#N)[C@H](c3ccccc3-c3ccc(F)cc3)[C@H]2CO)n1 | inactive
68 | C/C=C/c1ccccc1[C@@H]1[C@@H](CO)N(S(=O)(=O)c2cccc(F)c2)[C@H]1C#N | inactive
69 | C/C=C/c1ccc([C@H]2[C@@H](C#N)N(C(=O)NC3CCCC3)[C@@H]2CO)cc1 | inactive
